The text below walks through data of PubChem BioAssay AID1051 (The Scripps Research Institute Molecular Screening Center, 2008).

Hit rate of the full screen: of about 99,000 compounds, about 340 (0.34%) were called active. Shown is part of a subset that was picked to be rich in actives. Unmarked numbers belong to inactive results. No stated cut-off is given here; in the data, active means TR-FRET ratio above about 2300; inactive means the rest.

The nature of this assay: signal artefacts in PPARgamma/SRC-1 readout – biochemical, TR-FRET emission ratio, artefact control for PPARgamma SRC-1 recruitment agonists, primary screen (AID 1051). Particulars: TR-FRET detection artefact counter-screen, at 8 µM, stronger effect = higher value. (TR-FRET usually uses a lanthanide donor and a delayed reading to cut background.)
For the compound `COc1cc(-n2c(=S)[nH]c3ccc(C)cc3c2=O)c(Cl)cc1Cl`, the TR-FRET ratio was 2560 (active).

Regarding `OCC#CC[N+]1(CC#Cc2ccccc2)CCCC1`, the TR-FRET ratio was 1790.

As to `O=C1N=c2ccccc2=C/C1=C\c1c(O)[nH]c(=S)[nH]c1=O`, the TR-FRET ratio is 1870.

For `COc1ccc(C2N3CC(C)(C)CN23)cc1` (stereo not given), the TR-FRET ratio is 1740.

As for `CCOP(=O)(OCC)C(NC(=O)c1ccc(C)cc1)C(Cl)(Cl)Cl` (stereo not given), the TR-FRET ratio is 1720.
